This is an account of results in PubChem BioAssay.

A number with no mark means an inactive call. Calls of active or inactive are those of the source.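 Rule for the calls: active = thallium flux through the channel raised or lowered by more than 3 SD from vehicle-only wells, actives on both sides; inactive = the rest.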

Assay in all cases: modulators of BK channel variants, profiling panel, selectivity assay, cell-based, U2OS BacMam, thallium flux, beta subunits (AID 1259406);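 note: initial slope of Thallos dye fluorescence rise after thallium is added; log ratio against the mean of 0.3% DMSO vehicle wells on the same plate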
One test has as its system F380Y. The settings on record: at 30 µM.
In the next test the test system is F380Y/beta1. The note with it: at 30 µM.
A further test relates to F380Y/beta2Delta. The note with it: at 30 µM.
Another test concerns F380Y/beta4. The settings on record: at 30 µM.
For test [1], the target named is Calcium-activated potassium channel subunit alpha-1 (Homo sapiens) + Leucine-rich repeat-containing protein 26 (Homo sapiens) (UniProt Q12791+Q2I0M4). The note with it: F380Y/Slo1WT/gamma1, at 30 µM.
Sequence of Calcium-activated potassium channel subunit alpha-1 (Homo sapiens) + Leucine-rich repeat-containing protein 26 (Homo sapiens) (Q2I0M4 whole entry, looked up, one chain of several): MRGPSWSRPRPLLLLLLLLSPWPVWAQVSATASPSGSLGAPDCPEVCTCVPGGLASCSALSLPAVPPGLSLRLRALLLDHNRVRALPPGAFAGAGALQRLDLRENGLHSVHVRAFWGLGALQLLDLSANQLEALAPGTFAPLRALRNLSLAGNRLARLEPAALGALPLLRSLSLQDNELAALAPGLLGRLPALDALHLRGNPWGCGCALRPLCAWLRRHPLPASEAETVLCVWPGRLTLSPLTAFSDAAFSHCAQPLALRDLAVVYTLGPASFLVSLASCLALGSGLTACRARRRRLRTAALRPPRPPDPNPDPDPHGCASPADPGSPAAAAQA
The next test deals with R275C. The settings on record: at 30 µM.
A further test deals with R275C/beta1. The settings on record: at 30 µM.
The test system of another test is R275C/beta2Delta. The note with it: at 30 µM.
Another test concerns R275C/beta4. The note with it: at 30 µM.
Another test relates to R275C/Slo1WT/beta2. The settings on record: at 30 µM.

`O=C(CSCc1csc2ccccc12)NCc1ccc2c(c1)OCO2`: the log fold change Tl+ flux in the test on F380Y was -0.00508; with F380Y/beta1, -0.0221; in the test on F380Y/beta2Delta it was -0.0281; in the test with F380Y/beta4 it was -0.0396; in test [1], -0.13 (active); with R275C, -0.0377. Moreover, the log fold change Tl+ flux in the test with R275C/beta1 is -0.0155; in the test on R275C/beta2Delta, -0.0321; with R275C/beta4, -0.0151; in the test with R275C/Slo1WT/beta2, -0.0571.
For `O=C(OCCSc1sccc1[N+](=O)[O-])c1ccc(Cl)cc1`, the log fold change Tl+ flux in the test on F380Y was -0.00334; with F380Y/beta1, -0.009; in the test on F380Y/beta2Delta, 0.0128; with F380Y/beta4, -0.0285; in [1], -0.0095; with R275C it was 0.0114. Further, the log fold change Tl+ flux is -0.0166 in the test on R275C/beta1, 0.0149 in the test with R275C/beta2Delta, -0.01 in the test on R275C/beta4 and 0.0278 in the test on R275C/Slo1WT/beta2.
With `O=C(NC(=O)N1CCCCC1)c1cc(Br)cc(Br)c1`, the log fold change Tl+ flux is -0.337 (active) in the test on F380Y; -0.109 (active) with F380Y/beta1; -0.277 (active) with F380Y/beta2Delta; -0.0283 in the test with F380Y/beta4; -0.127 (active) in test [1]; -0.145 (active) in the test on R275C. Besides, the log fold change Tl+ flux in the test with R275C/beta1 was -0.0155; in the test on R275C/beta2Delta, -0.0701; in the test on R275C/beta4 it was -0.0253; in the test with R275C/Slo1WT/beta2 it was -0.0054.
For the compound `FC(F)(F)COc1ccc(-c2nnc(SCc3ccccc3C(F)(F)F)o2)cn1`, the log fold change Tl+ flux in the test on F380Y is 0.00456; in the test with F380Y/beta1, -0.0223; in the test with F380Y/beta2Delta, -0.0257; with F380Y/beta4 it was -0.0497; in test [1], -0.0179; in the test on R275C, -0.0108. For the same compound, the log fold change Tl+ flux with R275C/beta1 was 0.0313; with R275C/beta2Delta it was -0.0204; in the test on R275C/beta4, 0.0273; with R275C/Slo1WT/beta2, 0.0157.
On to `CC(=O)N(C(C)=O)c1ccc2c3c(cccc13)CC2`, for which the log fold change Tl+ flux in the test on F380Y was 0.051; with F380Y/beta1 it was -0.00187; in the test on F380Y/beta2Delta it was -0.0119; in the test on F380Y/beta4, -0.0487; in test [1], -0.0226; in the test with R275C, 0.0133. Also, the log fold change Tl+ flux with R275C/beta1 is 0.0421; with R275C/beta2Delta it was -0.00855; in the test with R275C/beta4, 0.0484; with R275C/Slo1WT/beta2, 0.0138.
On to `Nc1ccc(Cl)cc1-c1nc2ccccc2[nH]1`, for which the log fold change Tl+ flux in the test with F380Y was -0.0882; in the test on F380Y/beta1, -0.0427; with F380Y/beta2Delta it was -0.0974; with F380Y/beta4, -0.0939 (active); in test [1], -0.0918; with R275C, -0.0721. The log fold change Tl+ flux was -0.112 (active) in the test on R275C/beta1, -0.0678 in the test with R275C/beta2Delta, -0.0366 in the test with R275C/beta4 and 0.00169 in the test with R275C/Slo1WT/beta2.
For the compound `Cc1ccc(C2=C(c3ccccc3)C(=O)C(c3ccccc3)=C2c2ccc(Cl)cc2)cc1`, the log fold change Tl+ flux in the test with F380Y is -0.00103; with F380Y/beta1, -0.0199; in the test on F380Y/beta2Delta, 0.00394; in the test with F380Y/beta4 it was -0.0256; in test [1], 0.0117; in the test with R275C it was 0.0143. Besides, the log fold change Tl+ flux in the test on R275C/beta1 was -0.08; in the test on R275C/beta2Delta, 0.0554; with R275C/beta4, -0.0334; in the test on R275C/Slo1WT/beta2 it was -0.0207.
As to `Cc1c(C(=O)CSc2n[nH]c(=O)n2C(C)c2ccccc2)sc2ccc(Cl)cc12` (stereo not given), the log fold change Tl+ flux in the test on F380Y is 0.0243; in the test on F380Y/beta1, 0.0267; with F380Y/beta2Delta, 0.0136; in the test with F380Y/beta4 it was -0.00607; in test [1], 0.0185; in the test with R275C it was 0.0226. In addition, the log fold change Tl+ flux in the test on R275C/beta1 was 0.0417; in the test on R275C/beta2Delta, 0.0219; in the test with R275C/beta4, 0.0303; with R275C/Slo1WT/beta2, -0.0119.
For `COC(=O)c1ccc(C=Cc2cccc(Cl)c2)s1`, the log fold change Tl+ flux with F380Y was -0.0764; with F380Y/beta1, -0.0156; in the test with F380Y/beta2Delta, -0.00709; in the test with F380Y/beta4 it was -0.264 (active); in test [1], -0.421 (active); with R275C, -0.198 (active). The log fold change Tl+ flux with R275C/beta1 was -0.192 (active); with R275C/beta2Delta it was -0.00722; in the test with R275C/beta4, -0.0416; with R275C/Slo1WT/beta2, -0.104 (active).
Take `O=C(CCN1CCOCC1)Nc1cc(Cl)cc(Cl)c1`: the log fold change Tl+ flux in the test with F380Y was 0.0457; in the test on F380Y/beta1 it was 0.0335; in the test with F380Y/beta2Delta, 0.00661; in the test with F380Y/beta4 it was 0.024; in test [1] it was -0.0241; in the test on R275C, 0.0216. For the same compound, the log fold change Tl+ flux with R275C/beta1 was 0.0618; in the test on R275C/beta2Delta, 0.0272; with R275C/beta4, 0.0419; with R275C/Slo1WT/beta2, -0.0333.
For `O=C(Cn1ccc(C(F)(F)F)n1)c1ccc(Cl)cc1`, the log fold change Tl+ flux in the test on F380Y was 0.0102; with F380Y/beta1, 0.0189; in the test with F380Y/beta2Delta, -0.0159; with F380Y/beta4, 0.0229; in [1], -0.00441; in the test with R275C it was 0.00925. The log fold change Tl+ flux with R275C/beta1 is 0.0122; with R275C/beta2Delta, -0.0132; in the test on R275C/beta4, 0.0276; in the test with R275C/Slo1WT/beta2, 0.0269.
Consider `COCCCNC(=O)C(C#N)=CN(C)C`, for which the log fold change Tl+ flux is -0.062 in the test on F380Y; -0.0601 in the test with F380Y/beta1; -0.103 (active) in the test with F380Y/beta2Delta; 0.0041 in the test with F380Y/beta4; -0.0197 in test [1]; -0.0308 with R275C. Besides, the log fold change Tl+ flux in the test with R275C/beta1 was -0.0584; in the test on R275C/beta2Delta, -0.0395; in the test with R275C/beta4 it was -0.0325; in the test with R275C/Slo1WT/beta2, 0.0541.
With `Clc1ccc(-c2cnc(-c3ccc(Cl)cc3)o2)cc1`, the log fold change Tl+ flux is 0.0159 in the test on F380Y; -0.0226 in the test with F380Y/beta1; 0.0345 in the test on F380Y/beta2Delta; -0.00734 in the test on F380Y/beta4; -0.0607 in test [1]; 0.0428 in the test on R275C. In addition, the log fold change Tl+ flux in the test with R275C/beta1 was 0.00118; with R275C/beta2Delta, 0.0163; in the test on R275C/beta4, 0.00237; in the test on R275C/Slo1WT/beta2 it was -0.017.
Take `O=C(c1ccccc1)c1c(Cl)cc(C(F)(F)F)cc1Cl`: the log fold change Tl+ flux in the test on F380Y is -0.0258; in the test on F380Y/beta1 it was 0.0352; in the test on F380Y/beta2Delta, 0.0614; in the test on F380Y/beta4 it was 0.0559; in test [1] it was 0.0324; with R275C, 0.00162. The log fold change Tl+ flux was 0.0087 with R275C/beta1, 0.0434 with R275C/beta2Delta, 0.000317 with R275C/beta4 and 0.0159 with R275C/Slo1WT/beta2.
Turning to `O=C(O)c1nnn(-c2ccccc2Oc2ccc(Cl)cc2Cl)c1-c1ccccc1`, the log fold change Tl+ flux with F380Y was 0.0736; in the test on F380Y/beta1, 0.343 (active); with F380Y/beta2Delta, 0.17 (active); in the test on F380Y/beta4, 0.243 (active); in test [1] it was 0.127 (active); in the test with R275C it was -0.021. For the same compound, the log fold change Tl+ flux in the test on R275C/beta1 is 0.297 (active); in the test with R275C/beta2Delta, 0.113 (active); with R275C/beta4, 0.287 (active); with R275C/Slo1WT/beta2, 0.0348.
